# Tests used:
# Assay in all cases: DAPPL (digital affinity profiling via proximity ligation, sequencing); 10 mM Tris-HCl pH 7.5, 50 mM NaCl, 1 mM DTT, 4% glycerol, room temperature, 30 min; GST-TFs on glutathione beads, 16-mer random dsDNA library, 0.1% formaldehyde crosslink after washing; high values mean tight binding
# FLI1 = target: T1, FLI1 (Homo sapiens, UniProt Q01543 1-452); conditions: protein: recombinant; tags: N-terminal GST; dsDNA, one strand shown
# T1 sequence: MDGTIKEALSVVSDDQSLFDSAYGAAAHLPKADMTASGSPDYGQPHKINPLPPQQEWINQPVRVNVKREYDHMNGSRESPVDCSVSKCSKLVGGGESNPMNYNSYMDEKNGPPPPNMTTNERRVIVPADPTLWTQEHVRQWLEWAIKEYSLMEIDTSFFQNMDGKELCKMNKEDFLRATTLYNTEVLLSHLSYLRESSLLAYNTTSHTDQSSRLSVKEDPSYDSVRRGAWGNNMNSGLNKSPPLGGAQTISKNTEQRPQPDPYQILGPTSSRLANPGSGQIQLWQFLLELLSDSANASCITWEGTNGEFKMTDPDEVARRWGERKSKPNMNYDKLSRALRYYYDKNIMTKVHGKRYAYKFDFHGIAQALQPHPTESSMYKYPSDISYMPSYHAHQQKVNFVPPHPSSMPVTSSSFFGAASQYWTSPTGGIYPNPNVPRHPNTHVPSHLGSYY
# How it was run: (§1)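 GST fusions of human transcription factors were expressed in yeast and captured with glutathione beads. Once given DNA barcodes and pooled alongside a tag-only sample, they were incubated for 30 min at room temperature with 200 nmole of a random double-stranded 16-mer DNA library in Tris/NaCl/DTT/glycerol buffer, then washed, crosslinked (0.1% formaldehyde), proximity-ligated, PCR-amplified and sequenced on an Illumina NextSeq500. The binding signal of each hexamer is its read frequency for a factor divided by its frequency for the tag-only sample.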
# ELK1 = target: T2, ELK1 (Homo sapiens, UniProt P19419 1-428); conditions: protein: recombinant; tags: N-terminal GST; dsDNA, one strand shown
# T2 sequence: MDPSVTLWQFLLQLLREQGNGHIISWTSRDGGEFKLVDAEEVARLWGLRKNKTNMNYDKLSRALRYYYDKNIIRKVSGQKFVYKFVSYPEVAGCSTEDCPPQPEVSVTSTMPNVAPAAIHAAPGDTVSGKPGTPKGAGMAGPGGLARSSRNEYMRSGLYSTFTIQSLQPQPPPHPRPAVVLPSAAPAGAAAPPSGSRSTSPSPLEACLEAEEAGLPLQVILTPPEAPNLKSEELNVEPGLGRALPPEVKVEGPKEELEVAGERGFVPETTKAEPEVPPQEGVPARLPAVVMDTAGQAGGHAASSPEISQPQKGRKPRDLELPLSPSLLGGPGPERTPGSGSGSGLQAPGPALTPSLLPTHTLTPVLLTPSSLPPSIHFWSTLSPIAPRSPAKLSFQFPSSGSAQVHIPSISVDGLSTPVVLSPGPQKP
# How it was run: as §1
# GABPA = target: T3, GABPA (Homo sapiens, UniProt Q06546 1-454); conditions: protein: recombinant; tags: N-terminal GST; dsDNA, one strand shown
# T3 sequence: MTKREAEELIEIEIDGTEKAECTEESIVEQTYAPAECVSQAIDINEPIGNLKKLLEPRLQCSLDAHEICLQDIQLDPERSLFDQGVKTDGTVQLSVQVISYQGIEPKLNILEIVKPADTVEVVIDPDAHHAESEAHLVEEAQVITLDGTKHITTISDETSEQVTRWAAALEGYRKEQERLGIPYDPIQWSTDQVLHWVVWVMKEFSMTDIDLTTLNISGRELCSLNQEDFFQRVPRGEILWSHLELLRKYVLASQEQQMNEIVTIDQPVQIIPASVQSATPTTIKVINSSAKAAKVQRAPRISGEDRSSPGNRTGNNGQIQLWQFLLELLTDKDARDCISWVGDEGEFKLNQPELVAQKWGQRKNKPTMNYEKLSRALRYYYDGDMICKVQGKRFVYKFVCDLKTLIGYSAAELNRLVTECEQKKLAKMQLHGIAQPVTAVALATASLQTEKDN
# How it was run: as §1
# ERG = target: T4, ERG (Homo sapiens, UniProt P11308 1-479); conditions: protein: recombinant; tags: N-terminal GST; dsDNA, one strand shown
# T4 sequence: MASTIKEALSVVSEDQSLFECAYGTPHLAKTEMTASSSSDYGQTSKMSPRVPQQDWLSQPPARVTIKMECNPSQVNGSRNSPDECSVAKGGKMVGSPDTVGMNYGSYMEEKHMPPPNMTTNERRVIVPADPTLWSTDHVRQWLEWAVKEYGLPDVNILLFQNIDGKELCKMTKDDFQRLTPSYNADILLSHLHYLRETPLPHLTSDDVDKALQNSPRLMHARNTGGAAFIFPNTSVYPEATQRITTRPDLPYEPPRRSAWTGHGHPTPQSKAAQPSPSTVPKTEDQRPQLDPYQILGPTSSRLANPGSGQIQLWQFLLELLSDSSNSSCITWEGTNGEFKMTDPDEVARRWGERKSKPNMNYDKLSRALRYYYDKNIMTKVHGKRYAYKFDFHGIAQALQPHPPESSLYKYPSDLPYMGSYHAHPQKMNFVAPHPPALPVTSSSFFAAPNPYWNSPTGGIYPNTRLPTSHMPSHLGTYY
# How it was run: as §1
# ELF1 = ELF1 (Homo sapiens, UniProt P32519 1-619); conditions: protein: recombinant; tags: N-terminal GST; dsDNA, one strand shown
# How it was run: as §1
# EHF = target: T5, EHF (Homo sapiens, UniProt Q9NZC4 1-300); conditions: protein: recombinant; tags: N-terminal GST; dsDNA, one strand shown
# T5 sequence: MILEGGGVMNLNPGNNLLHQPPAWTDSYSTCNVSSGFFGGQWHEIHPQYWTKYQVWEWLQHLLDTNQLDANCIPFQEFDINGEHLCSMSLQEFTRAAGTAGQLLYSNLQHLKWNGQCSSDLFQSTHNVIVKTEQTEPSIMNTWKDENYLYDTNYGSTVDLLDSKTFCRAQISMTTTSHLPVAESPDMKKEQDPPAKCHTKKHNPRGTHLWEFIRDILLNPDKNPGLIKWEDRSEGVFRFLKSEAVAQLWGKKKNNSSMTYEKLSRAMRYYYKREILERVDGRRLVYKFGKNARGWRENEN
# How it was run: as §1
# SPI1 = SPI1 (Homo sapiens, UniProt P17947 1-270); conditions: protein: recombinant; tags: N-terminal GST; dsDNA, one strand shown
# How it was run: as §1
# SPIB = SPIB (Homo sapiens, UniProt Q01892 1-262); conditions: protein: recombinant; tags: N-terminal GST; dsDNA, one strand shown
# How it was run: as §1
# ELK3 = target: T6, ELK3 (Homo sapiens, UniProt P41970 1-407); conditions: protein: recombinant; tags: N-terminal GST; dsDNA, one strand shown
# T6 sequence: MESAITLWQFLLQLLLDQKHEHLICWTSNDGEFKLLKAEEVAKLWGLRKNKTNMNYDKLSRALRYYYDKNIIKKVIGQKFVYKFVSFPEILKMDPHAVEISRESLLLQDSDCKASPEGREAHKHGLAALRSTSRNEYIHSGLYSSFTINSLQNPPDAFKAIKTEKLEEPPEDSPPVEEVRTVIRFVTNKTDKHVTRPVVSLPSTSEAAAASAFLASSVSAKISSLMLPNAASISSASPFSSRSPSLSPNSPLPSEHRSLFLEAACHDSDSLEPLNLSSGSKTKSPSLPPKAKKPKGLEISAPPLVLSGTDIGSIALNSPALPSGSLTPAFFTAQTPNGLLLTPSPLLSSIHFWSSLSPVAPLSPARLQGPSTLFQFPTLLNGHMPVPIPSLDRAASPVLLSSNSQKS
# How it was run: as §1
# FEV = target: T7, FEV (Homo sapiens, UniProt Q99581 1-238); conditions: protein: recombinant; tags: N-terminal GST; dsDNA, one strand shown
# T7 sequence: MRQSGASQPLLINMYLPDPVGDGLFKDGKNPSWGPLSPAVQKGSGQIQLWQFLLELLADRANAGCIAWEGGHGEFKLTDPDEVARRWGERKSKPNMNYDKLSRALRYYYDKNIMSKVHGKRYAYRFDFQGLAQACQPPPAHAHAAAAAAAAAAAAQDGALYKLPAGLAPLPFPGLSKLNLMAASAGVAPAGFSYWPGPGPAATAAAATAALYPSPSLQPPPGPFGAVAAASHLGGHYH
# How it was run: as §1
# ETV5 = ETV5 (Homo sapiens, UniProt P41161 1-510); conditions: protein: recombinant; tags: N-terminal GST; dsDNA, one strand shown
# How it was run: as §1
# HSF1 = HSF1 (Homo sapiens, UniProt Q00613 1-529); conditions: protein: recombinant; tags: N-terminal GST; chain copies: 3; dsDNA, one strand shown
# How it was run: as §1
# SPIC = target: T8, SPIC (Homo sapiens, UniProt Q8N5J4 1-248); conditions: protein: recombinant; tags: N-terminal GST; dsDNA, one strand shown
# T8 sequence: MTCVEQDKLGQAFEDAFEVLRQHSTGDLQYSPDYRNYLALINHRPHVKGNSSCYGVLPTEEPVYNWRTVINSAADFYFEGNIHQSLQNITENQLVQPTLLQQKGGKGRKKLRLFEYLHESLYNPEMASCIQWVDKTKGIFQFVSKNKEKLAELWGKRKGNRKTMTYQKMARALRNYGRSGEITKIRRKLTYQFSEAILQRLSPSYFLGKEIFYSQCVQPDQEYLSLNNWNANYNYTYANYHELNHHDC
# How it was run: as §1
# ELF4 = ELF4 (Homo sapiens, UniProt Q99607 1-663); conditions: protein: recombinant; tags: N-terminal GST; dsDNA, one strand shown
# How it was run: as §1
# ELK4 = target: T9, ELK4 (Homo sapiens, UniProt P28324-2 1-405); conditions: protein: recombinant; tags: N-terminal GST; dsDNA, one strand shown
# T9 sequence: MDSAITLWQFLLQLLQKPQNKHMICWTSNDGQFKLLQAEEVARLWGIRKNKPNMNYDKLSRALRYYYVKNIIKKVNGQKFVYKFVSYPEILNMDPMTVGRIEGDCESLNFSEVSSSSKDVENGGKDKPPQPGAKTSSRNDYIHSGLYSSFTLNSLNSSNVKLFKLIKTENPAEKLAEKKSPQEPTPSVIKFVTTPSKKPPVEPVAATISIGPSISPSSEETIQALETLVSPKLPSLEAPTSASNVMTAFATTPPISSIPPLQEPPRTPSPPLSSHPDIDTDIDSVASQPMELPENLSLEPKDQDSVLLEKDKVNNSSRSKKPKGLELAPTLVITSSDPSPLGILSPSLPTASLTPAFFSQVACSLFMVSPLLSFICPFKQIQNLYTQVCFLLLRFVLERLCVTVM
# How it was run: as §1
# ETV2 = target: T10, ETV2 (Homo sapiens, UniProt O00321 1-342); conditions: protein: recombinant; tags: N-terminal GST; dsDNA, one strand shown
# T10 sequence: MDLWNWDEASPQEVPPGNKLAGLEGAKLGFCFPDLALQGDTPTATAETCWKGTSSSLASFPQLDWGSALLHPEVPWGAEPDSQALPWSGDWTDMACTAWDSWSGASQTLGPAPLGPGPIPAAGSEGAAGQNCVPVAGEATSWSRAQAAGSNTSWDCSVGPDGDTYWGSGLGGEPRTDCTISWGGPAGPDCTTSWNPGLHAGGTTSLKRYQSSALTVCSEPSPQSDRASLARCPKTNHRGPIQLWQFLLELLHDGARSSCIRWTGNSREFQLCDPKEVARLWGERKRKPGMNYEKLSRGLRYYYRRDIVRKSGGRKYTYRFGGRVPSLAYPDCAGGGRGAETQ
# How it was run: as §1
# ELF3 = target: T11, ELF3 (Homo sapiens, UniProt P78545 1-371); conditions: protein: recombinant; tags: N-terminal GST; dsDNA, one strand shown
# T11 sequence: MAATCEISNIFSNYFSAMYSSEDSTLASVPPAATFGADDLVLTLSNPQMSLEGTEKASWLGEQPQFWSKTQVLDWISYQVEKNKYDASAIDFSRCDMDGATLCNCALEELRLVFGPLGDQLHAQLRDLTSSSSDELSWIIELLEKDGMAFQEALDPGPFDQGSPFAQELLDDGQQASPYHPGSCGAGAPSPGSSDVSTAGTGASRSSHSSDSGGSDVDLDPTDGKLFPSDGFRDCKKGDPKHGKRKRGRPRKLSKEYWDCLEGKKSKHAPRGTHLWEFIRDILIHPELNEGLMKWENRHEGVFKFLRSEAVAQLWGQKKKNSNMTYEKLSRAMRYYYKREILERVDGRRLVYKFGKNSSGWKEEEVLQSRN
# How it was run: as §1
# CRX = CRX (Homo sapiens, UniProt O43186 1-299); conditions: protein: recombinant; tags: N-terminal GST; dsDNA, one strand shown
# How it was run: as §1
# ETV1 = ETV1 (Homo sapiens, UniProt P50549 1-477); conditions: protein: recombinant; tags: N-terminal GST; dsDNA, one strand shown
# How it was run: as §1
# CRX, sequence (O43186 whole entry): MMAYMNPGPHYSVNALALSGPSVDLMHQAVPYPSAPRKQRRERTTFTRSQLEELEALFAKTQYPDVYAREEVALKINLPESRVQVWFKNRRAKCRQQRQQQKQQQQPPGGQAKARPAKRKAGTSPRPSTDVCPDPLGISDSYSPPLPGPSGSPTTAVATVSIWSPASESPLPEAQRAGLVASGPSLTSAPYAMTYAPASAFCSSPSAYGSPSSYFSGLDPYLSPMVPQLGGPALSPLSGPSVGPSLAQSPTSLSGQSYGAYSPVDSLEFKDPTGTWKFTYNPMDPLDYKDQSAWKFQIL
# ETV1, sequence (P50549 whole entry): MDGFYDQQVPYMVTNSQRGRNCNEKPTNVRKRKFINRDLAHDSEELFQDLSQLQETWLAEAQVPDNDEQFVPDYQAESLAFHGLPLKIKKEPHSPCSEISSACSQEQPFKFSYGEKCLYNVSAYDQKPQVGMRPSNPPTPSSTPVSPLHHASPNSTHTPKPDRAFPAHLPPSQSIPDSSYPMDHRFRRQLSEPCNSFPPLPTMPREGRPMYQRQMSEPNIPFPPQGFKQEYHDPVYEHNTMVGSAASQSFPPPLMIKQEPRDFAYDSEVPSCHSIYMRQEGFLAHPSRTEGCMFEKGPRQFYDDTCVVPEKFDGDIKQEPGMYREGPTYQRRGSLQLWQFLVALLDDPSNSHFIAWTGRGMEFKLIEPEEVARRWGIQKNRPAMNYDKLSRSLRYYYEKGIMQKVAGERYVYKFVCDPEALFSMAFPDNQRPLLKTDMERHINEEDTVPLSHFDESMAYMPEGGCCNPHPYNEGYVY
# ELF1, sequence (P32519 whole entry): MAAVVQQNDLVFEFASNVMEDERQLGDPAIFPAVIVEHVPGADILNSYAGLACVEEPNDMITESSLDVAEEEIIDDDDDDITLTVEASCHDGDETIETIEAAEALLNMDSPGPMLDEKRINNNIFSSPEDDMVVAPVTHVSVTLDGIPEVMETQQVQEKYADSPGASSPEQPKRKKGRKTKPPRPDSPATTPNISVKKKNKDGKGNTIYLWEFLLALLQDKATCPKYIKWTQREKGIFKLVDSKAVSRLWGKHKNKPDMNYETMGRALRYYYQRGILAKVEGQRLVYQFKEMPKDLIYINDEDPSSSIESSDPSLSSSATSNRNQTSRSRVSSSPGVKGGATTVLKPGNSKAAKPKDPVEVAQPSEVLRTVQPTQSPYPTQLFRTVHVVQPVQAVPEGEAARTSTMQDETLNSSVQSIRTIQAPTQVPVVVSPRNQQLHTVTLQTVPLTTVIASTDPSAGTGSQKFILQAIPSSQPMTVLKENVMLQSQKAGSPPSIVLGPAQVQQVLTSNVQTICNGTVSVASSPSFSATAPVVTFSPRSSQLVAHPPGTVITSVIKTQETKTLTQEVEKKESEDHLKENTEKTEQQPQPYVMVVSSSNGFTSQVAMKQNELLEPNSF
# HSF1, sequence (Q00613 whole entry): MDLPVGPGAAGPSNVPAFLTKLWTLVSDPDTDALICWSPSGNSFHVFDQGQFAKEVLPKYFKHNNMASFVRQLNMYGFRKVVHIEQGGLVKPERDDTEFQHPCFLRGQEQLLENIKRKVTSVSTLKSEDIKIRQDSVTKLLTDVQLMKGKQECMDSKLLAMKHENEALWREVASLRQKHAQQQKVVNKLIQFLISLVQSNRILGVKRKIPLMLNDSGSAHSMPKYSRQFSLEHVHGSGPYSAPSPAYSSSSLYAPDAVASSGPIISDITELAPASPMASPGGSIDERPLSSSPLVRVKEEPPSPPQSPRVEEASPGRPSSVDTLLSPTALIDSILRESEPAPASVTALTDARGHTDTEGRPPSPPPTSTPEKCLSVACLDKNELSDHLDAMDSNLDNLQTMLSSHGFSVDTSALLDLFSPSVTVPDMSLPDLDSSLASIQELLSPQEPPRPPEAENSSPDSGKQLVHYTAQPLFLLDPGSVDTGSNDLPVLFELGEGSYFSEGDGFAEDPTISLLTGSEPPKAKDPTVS
# SPIB, sequence (Q01892 whole entry): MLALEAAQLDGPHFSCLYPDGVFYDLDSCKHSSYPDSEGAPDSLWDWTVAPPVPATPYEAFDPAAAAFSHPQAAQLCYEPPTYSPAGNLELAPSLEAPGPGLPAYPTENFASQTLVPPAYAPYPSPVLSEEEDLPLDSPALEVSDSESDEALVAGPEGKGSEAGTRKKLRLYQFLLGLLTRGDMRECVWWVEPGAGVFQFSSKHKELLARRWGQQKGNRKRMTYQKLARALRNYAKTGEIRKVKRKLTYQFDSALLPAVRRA
# ETV5, sequence (P41161 whole entry): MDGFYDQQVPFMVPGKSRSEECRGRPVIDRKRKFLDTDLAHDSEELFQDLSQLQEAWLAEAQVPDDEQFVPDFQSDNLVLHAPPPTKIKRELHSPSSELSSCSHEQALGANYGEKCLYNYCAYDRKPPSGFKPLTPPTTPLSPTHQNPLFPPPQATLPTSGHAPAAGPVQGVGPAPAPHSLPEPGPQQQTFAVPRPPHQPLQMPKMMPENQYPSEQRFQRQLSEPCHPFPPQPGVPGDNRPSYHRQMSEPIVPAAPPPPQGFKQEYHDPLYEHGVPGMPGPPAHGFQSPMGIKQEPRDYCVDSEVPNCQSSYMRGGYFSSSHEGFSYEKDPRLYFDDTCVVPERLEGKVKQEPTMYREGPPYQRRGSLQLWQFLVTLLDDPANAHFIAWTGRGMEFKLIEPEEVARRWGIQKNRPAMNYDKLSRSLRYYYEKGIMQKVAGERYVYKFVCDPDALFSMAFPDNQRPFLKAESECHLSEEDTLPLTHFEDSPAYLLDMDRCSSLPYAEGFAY
# ELF4, sequence (Q99607 whole entry): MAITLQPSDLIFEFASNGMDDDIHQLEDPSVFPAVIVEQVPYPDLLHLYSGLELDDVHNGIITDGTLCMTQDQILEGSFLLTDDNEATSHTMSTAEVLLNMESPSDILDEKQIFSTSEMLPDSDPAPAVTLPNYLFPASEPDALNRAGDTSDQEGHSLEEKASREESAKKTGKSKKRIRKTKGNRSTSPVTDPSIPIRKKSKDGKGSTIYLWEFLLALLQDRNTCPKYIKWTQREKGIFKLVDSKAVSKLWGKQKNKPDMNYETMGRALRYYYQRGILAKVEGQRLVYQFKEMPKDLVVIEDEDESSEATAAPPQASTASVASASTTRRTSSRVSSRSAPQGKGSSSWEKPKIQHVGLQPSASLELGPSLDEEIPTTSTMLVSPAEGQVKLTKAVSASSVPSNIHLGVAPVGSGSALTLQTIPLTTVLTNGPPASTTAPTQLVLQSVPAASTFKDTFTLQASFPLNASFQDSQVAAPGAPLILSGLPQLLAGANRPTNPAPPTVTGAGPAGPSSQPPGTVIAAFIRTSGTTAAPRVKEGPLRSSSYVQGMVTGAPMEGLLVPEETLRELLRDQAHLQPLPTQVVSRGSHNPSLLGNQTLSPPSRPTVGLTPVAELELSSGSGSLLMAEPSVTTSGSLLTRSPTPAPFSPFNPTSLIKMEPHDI
sequence,measurement,setting,value
ACTGCT,binding signal,FLI1,"1.44 fold enrichment (6-mer frequency, TF over GST control)"
same,binding signal,ELK1,"1.45 fold enrichment (6-mer frequency, TF over GST control)"
same,binding signal,GABPA,"1.29 fold enrichment (6-mer frequency, TF over GST control)"
same,binding signal,ERG,"1.29 fold enrichment (6-mer frequency, TF over GST control)"
same,binding signal,ELF1,"1.35 fold enrichment (6-mer frequency, TF over GST control)"
same,binding signal,EHF,"1.41 fold enrichment (6-mer frequency, TF over GST control)"
same,binding signal,SPI1,"1.46 fold enrichment (6-mer frequency, TF over GST control)"
same,binding signal,SPIB,"1.36 fold enrichment (6-mer frequency, TF over GST control)"
same,binding signal,ELK3,"1.26 fold enrichment (6-mer frequency, TF over GST control)"
same,binding signal,FEV,"1.48 fold enrichment (6-mer frequency, TF over GST control)"
same,binding signal,ETV5,"1.41 fold enrichment (6-mer frequency, TF over GST control)"
same,binding signal,HSF1,"1.19 fold enrichment (6-mer frequency, TF over GST control)"
same,binding signal,SPIC,"1.56 fold enrichment (6-mer frequency, TF over GST control)"
same,binding signal,ELF4,"1.3 fold enrichment (6-mer frequency, TF over GST control)"
same,binding signal,ELK4,"1.54 fold enrichment (6-mer frequency, TF over GST control)"
same,binding signal,ETV2,"1.26 fold enrichment (6-mer frequency, TF over GST control)"
same,binding signal,ELF3,"1.32 fold enrichment (6-mer frequency, TF over GST control)"
same,binding signal,CRX,"1.21 fold enrichment (6-mer frequency, TF over GST control)"
same,binding signal,ETV1,"1.33 fold enrichment (6-mer frequency, TF over GST control)"

# — article PMC7862700, “An all-to-all approach to the identification of sequence-specific readers for epigenetic DNA modifications on cytosine”
